Records with an inconclusive call do not appear. Entries that show only a call come without a potency. Activity calls are given as the source filed them. Calls come from the whole dose curve; as a rule, active = well fitted inhibition curve with a large enough effect; inconclusive = small, poorly fitted or top-dose-only effect; inactive = no such curve, though single readings can be large or run the other way.
Assay: Acumen qHTS Assay for Inhibitors of the mTORC1 Signaling Pathway in WT MEF Cells: Hit Validation; note: nearly all actives have a fitted effect of over 60% in size
Conditions: Acumen imaging; series mostly up to 37.3 µM
How it was run: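 Read-out is immunofluorescent phospho-rpS6 (Ser235/236) normalised to PI-stained cell number, reported as % active cells using a 7.5 nM rapamycin threshold. Cells: WT or Tsc2-/-, p53-/- MEFs, compound-exposed 24 h at 37C; PI count also tracks viability.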
Potency is the fitted concentration of half-maximal effect.

SMILES	Potency
CCS(=O)(=O)c1ncc(Cl)c(C(=O)N2CCN(c3cccc(Cl)c3)CC2)n1	2610 nM (active)
Cc1cc(C)c(NC(=O)c2sc3nc(C)cc(C)c3c2NC(=O)c2ccccc2)c(C)c1	inactive
CC(C)CCNC(=O)Nc1ccc2c(c1)N(C)C(=O)c1ccccc1S2	inactive
COc1ccc(NC(=O)c2c(NC(=O)COc3ccccc3)sc3c2CCC(C)C3)cc1 (stereo not given)	inactive
Cc1ccc(-c2nnn(CC(=O)N(CC(=O)NCCC(C)C)c3ccc(F)cc3)n2)cc1	inactive
Cc1cccc(C(=O)Nc2c3c(nn2-c2ccc(Cl)cc2)CS(=O)(=O)C3)c1	inactive
CCOC(=O)Cc1ccc(NC(=O)n2ncc3cc(Cl)ccc32)cc1	inactive
Cc1cccn2c(Nc3ccccc3)c(-c3cccs3)nc12	inactive
CCNC(=O)c1c(NC(=O)c2nc(S(=O)(=O)CC)ncc2Cl)sc2c1CCCC2	585 nM (active)
Cn1nnnc1SCCCNCc1cc(Cl)ccc1OCc1ccc(F)cc1	inactive
Cc1cc(C)c(-c2n[nH]c3c2C(c2ccccc2F)N(Cc2ccco2)C3=O)c(O)c1 (stereo not given)	inactive
Cc1ccc(CNS(=O)(=O)c2cc(C(=O)Nc3cccc(C(F)(F)F)c3)ccc2F)cc1	inactive
Cc1cccc(Nc2nnc(-c3ccc(C)c(S(=O)(=O)N4CCN(C)CC4)c3)c3ccccc23)c1	inactive
O=C(CSc1nc2c([nH]c3ccccc32)c(=O)n1-c1ccc(F)cc1)NC1CCCCC1	inactive
Cc1c(C(=O)OCCOc2ccccc2)[nH]c2c1C(=O)CC(c1ccccc1)C2 (stereo not given)	65.6 nM (active)
CCCCN(CC)CCNC(=O)C1CCN(c2nnc(C)c3c(C)n(-c4ccc(C)cc4)nc23)CC1	inactive
O=C(Cn1c(=O)c2cccn2c2ccccc21)NCc1ccccc1F	inactive
CCn1c(=O)sc2cc(NS(=O)(=O)c3ccc(F)c(C)c3)ccc21	inactive
CCOc1ccccc1NC(=O)CSc1cc(=O)n(CC)c2ccccc12	inactive
O=C(CC(NCc1cccnc1)C(=O)O)Nc1ccc(O)cc1 (stereo not given)	inactive

SMILES	Potency
O=C(CN1C(=O)C(c2ccc(F)cc2)=NC12CCCCCC2)Nc1ccccc1Cl	inactive
CCOc1ccc(C(=O)NCCc2sc(-c3ccc(C)cc3)nc2C)cc1	inactive
Cc1cccc(Oc2coc3cc(OCC(=O)NC4CCCCC4)ccc3c2=O)c1	inactive
C#CC(C)(CC)NC(=O)Cn1nnc(-c2ccc(OCc3c(F)cccc3Cl)cc2)n1 (stereo not given)	inactive
O=C(NCCN1CCN(c2cccc(Cl)c2)CC1)Nc1ccccc1C(F)(F)F	inactive
CCCCC(CC)CNC(=O)c1ccc(Cn2c(=O)[nH]c3cc(OC)c(OC)cc3c2=O)cc1 (stereo not given)	13100 nM (active)
CC(C)CS(=O)(=O)c1oc(-c2ccc(F)cc2)nc1S(=O)(=O)c1ccccc1	585 nM (active)
O=C(NCc1ccccc1)c1ccc2c(c1)N(Cc1ccccc1F)C(=O)c1ccccc1S2=O (stereo not given)	inactive
Cc1ccc(NC(=O)c2ccc(CN3CCN(C)CC3)cc2)cc1Nc1nccc(-c2cccnc2)n1	inactive
COc1ccc(S(=O)(=O)NCCc2sc3nc(-c4ccc(C)cc4)nn3c2C)cc1F	inactive
CCc1ccc(NC(=O)Cn2nc(C(F)(F)F)c3c2CCCC3)cc1	inactive
COc1cccc(-c2nnc3sc(CN4CCCCC4)cn23)c1	1650 nM (active)
Cc1ccc(-c2nnc(Nc3ccc(O)cc3)c3ccccc23)cc1S(=O)(=O)N1CCCCC1	inactive
CCN(C(=O)C(NS(=O)(=O)c1ccc(Br)s1)c1ccccc1)c1ccc(C)c(C)c1 (stereo not given)	inactive
CCOC(=O)c1ccc(N2C(=O)c3n[nH]c(-c4ccco4)c3C2c2ccc(OCC)cc2)cc1 (stereo not given)	inactive
Cc1ccc(CN(Cc2ccco2)C(=O)c2cccc(C)c2)cc1	inactive
Cc1nn(CC(=O)N2CCN(c3ccccc3F)CC2)c(=O)c2cccn12	inactive
O=C(CCCn1ccc2cc(S(=O)(=O)N3CCCC3)ccc21)NCc1ccc(Cl)cc1	inactive
O=C(Nc1ccc2oc(-c3ccc4ccccc4c3)nc2c1)c1cc(Br)ccc1Cl	13100 nM (active)
CCOCc1cc(CN2CCN(c3ccccc3OC)CC2)c(O)c2ncccc12	inactive
